Source: PubChem
TRb SRC2 PPI: TRbeta-SRC2 interaction inhibition; P10828; TRbeta-SRC2 peptide binding, fluorescence polarization; receptor liganded with 1 µM T3; Potency, µM (highest dose often 106 µM), most hits filed as inhibitors; 0.065% of 280,000 active; also: nearly all actives have a fitted effect of over 50% in size
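Quantitative HTS by FP: 0.6 uM TRb LBD, 20 nM labeled SRC2 20-mer, 1 uM T3, 5% DMSO; 5 hr ambient incubation; % activity per concentration and potencies from concentration series.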
Coupling enz: inhibits coupling enzyme system, counter-screen for aldolase hits; activity change, negative = inhibition, % at 58.2 µM, hits read low; 0.67% of 290,000 active; coupling enzyme system counterscreen, AmpLite Red fluorescence; AID 2472; in the data active = activity change below about -30%
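Coupling enzymes only (glyceraldehyde-3-phosphate) + compound, at 57.5 uM final, 10 min RT; add substrate/coupling/AmpLite Red mix, 20 min RT; fluorescence ex 525/em 598 nm. Actives flag coupling-system interference.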
HTT cytoprotect: protects HTT-Q103 PC12 cells, measured by ATP; 0.14% of 230,000 active; Potency, µM (top dose mostly 56.4 µM), hits mostly activators; PC12 HTT-Q103 induced, cytoprotection, ATP luminescence, 40 h; also: nearly all actives have a fitted effect of over 45% in size
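Quantitative HTS on tebufenozide-induced (100 nM) PC12 cells expressing HTTQ103 exon 1–GFP; compounds tested as a concentration series; survival measured via cellular ATP.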
TexasRed fluor: alters Texas Red total fluorescence, flagging assay interference; AID 1479; Potency, µM (series often up to 106 µM); 0.29% of 280,000 active; TRb/SRC2 Texas Red total fluorescence interference; active = well fitted curve in either direction with a large enough effect; inconclusive = small, poorly fitted or top-dose-only effect
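Human TRb ligand-binding domain at 0.6 uM with 20 nM Texas Red SRC2 peptide in Tris buffer containing 1 uM T3 and 5% DMSO, incubated with compound 5 h at ambient temperature. Total fluorescence (555/632 nm) calculated as parallel + 2 × perpendicular.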
KDM4E inh: inhibitors of human JMJD2E histone demethylase; JMJD2E catalytic domain, FDH-coupled NADH fluorescence (FDH is formaldehyde dehydrogenase); Potency, µM (top dose mostly 57.1 µM), most hits filed as inhibitors; 1.6% of 230,000 active; B2RXH2; active = well fitted inhibition curve with a large enough effect, not every such curve was filed as active; inconclusive = small, poorly fitted or top-dose-only effect, or another doubt; inactive = no such curve, though single readings can be large or run the other way; also: nearly all actives have a fitted effect of over 50% in size
Target sequence (B2RXH2 1-337 limits assumed): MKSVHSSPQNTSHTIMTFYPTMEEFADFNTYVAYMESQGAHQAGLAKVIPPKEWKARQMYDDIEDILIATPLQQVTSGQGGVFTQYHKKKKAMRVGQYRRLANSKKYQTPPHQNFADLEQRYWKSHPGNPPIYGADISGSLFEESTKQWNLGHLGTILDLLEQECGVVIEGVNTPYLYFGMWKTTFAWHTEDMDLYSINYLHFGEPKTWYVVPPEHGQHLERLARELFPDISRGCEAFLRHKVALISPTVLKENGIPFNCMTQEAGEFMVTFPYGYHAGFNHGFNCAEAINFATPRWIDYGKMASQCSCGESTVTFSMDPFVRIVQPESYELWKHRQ
HTT aggregate: reduces HttQ103-GFP aggregates in PC12 cells; PC12 HttQ103-GFP aggregates, Acumen cytometry, 40 h; Potency, µM (series often up to 46.1 µM), actives largely listed as inhibitors; 1.1% of 220,000 active; also: nearly all actives have a fitted effect of over 60% in size
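Compounds (qHTS titration) were added to PC12 cells expressing an ecdysone-driven HTT exon 1 Q103–GFP fusion after induction with 100 nM tebufenozide. Aggregate formation was measured as GFP objects in cell lysates.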
Hits are given with their value; - = inactive; ? = inconclusive; . = not tested or not shown; ! = a repeat was not active; [ ] = another dose, or the depositor's remark. Most compounds without a hit are left out; they make up all but 2% or so of the library. Unless noted, calls follow the shape of the dose curve; as a rule, active = well fitted curve in the direction sought with a large enough effect; inconclusive = small, poorly fitted or top-dose-only effect, or another doubt; inactive = no such curve, though single readings can be large; an effect the other way counts as inactive or inconclusive.

SMILES | TRb SRC2 PPI | Coupling enz | HTT cytoprotect | TexasRed fluor | KDM4E inh | HTT aggregate
Cc1ccccc1CN1C[C@@H]2C[C@@H](c3cnc(N4CCOCC4)s3)N3CCC[C@@]23C1=O | - | - | -[10 µM] | - | - | 2.5µM
Cc1cccc(N2C(=O)CSC23C(=O)N(CC(=O)NCc2ccccc2Cl)c2ccccc23)c1 (centres undefined) | - | . | . | - | . | .
CCOCCCNC(=O)c1[nH]c2cc(C)ccc2c1Sc1ccc(Cl)cc1 | - | . | . | - | . | .
CCOc1cc(CNCCSc2nnnn2C)cc(Cl)c1OCc1ccc(Cl)cc1 | - | . | . | 20µM[quencher] | . | .
O=C(CCn1cnc2ccccc21)N/N=C/c1ccc(O)cc1 | - | - | -[10 µM] | - | - | -
COc1cc(NC(=S)N2CCN(c3ccccn3)CC2)cc(OC)c1 | - | - | -[10 µM] | - | - | 8.91µM
O=C(NCc1ccc(-c2nc3ccccc3s2)cc1)c1ccco1 | - | - | -[10 µM] | 0.0006µM[quencher] | - | -
CCCC[C@@H](C=O)NC(=O)[C@H](CC(C)C)NC(=O)OCc1ccccc1 | - | . | - | - | . | .
CC(C)C(=O)OCC(=O)[C@@]12OC(C3CCCCC3)O[C@@H]1CC1C3CCC4=CC(=O)C=C[C@]4(C)C3[C@@H](O)C[C@@]12C (some centres undefined) | . | . | - | . | . | -
Cc1ccc(-n2ncc(C(=O)NCCN3CCC(Cc4ccccc4)CC3)c2C2CCN(C(=O)OC(C)(C)C)CC2)cc1 | - | . | . | ? | . | .
COc1ccc(Cl)cc1C(Nc1cccnc1)c1ccc2cccnc2c1O (centres undefined) | - | - | -[10 µM] | - | 14.1µM | -[9.22 µM]
COC(=O)C1CCC(C(=O)OC)CC1 (centres undefined) | - | . | . | - | . | .
O=C1C(=O)N(CNc2ccccn2)c2ccccc21 | - | . | - | - | - | -
C=CCOc1ccc(Cl)cc1CNC1CCCC1 | - | - | 22.4µM | - | - | -
O=C1CCCc2c1cc(C(=O)Nc1ccc(Br)cn1)c(=O)n2-c1ccccc1 | - | -51 | - | - | ? | -
NS(=O)(=O)c1ccc(Nc2ccc([N+](=O)[O-])c3nonc23)cc1 | - | -32.8 | -[10 µM] | - | - | -[9.22 µM]
COC(=O)CSC(C)C(=O)Nc1nnc(C(C)C)s1 (centres undefined) | - | - | 3.2µM | - | - | -
Cc1ccc(Nc2ncnc3c2nc2n3CCCC2)c(Br)c1 | - | . | . | 20µM[quencher] | . | .
O=C(O)c1ccc(-c2nc(-c3ccccc3Cl)cs2)cc1 | - | - | - | - | ? | -
N#Cc1c(NC(=O)c2ccccc2Cl)n(Cc2ccccc2)c2nc3ccccc3nc12 | ? | -38.6 | -[10 µM] | - | ? | ?
CC1=C(C(=O)N2CCN(c3cccc(Cl)c3)CC2)C2(CCCCC2)OC1=O | - | . | . | - | . | .
O=C(O)C1CCCN1c1ncnc2ccccc12 (centres undefined) | - | - | - | - | - | -
CCOC(=O)c1c(N)n(-c2ccc(N)cc2)c2nc3ccccc3nc12 | - | - | . | - | 17.8µM | -
O=c1ncccn1[C@@H]1O[C@H](CO)[C@@H](O)[C@H]1O | - | - | . | - | . | .
CC(C)(C)c1nn2cnnc2n(/N=C/c2cccc3ccccc23)c1=O | - | - | -[10 µM] | - | - | -
SMILES | TRb SRC2 PPI | Coupling enz | HTT cytoprotect | TexasRed fluor | KDM4E inh | HTT aggregate
Cc1cc(C)c2c(=O)n(CC(=O)NCCCN3CCN(c4ccccc4F)CC3)sc2n1 | - | - | -[10 µM] | - | 28.2µM | ?
Cc1onc(C(=O)Nc2c(C)n(C)n(-c3ccccc3)c2=O)c1[N+](=O)[O-] | ? | -31.4 | -[10 µM] | ? | ? | -[9.22 µM]
c1cncc(-c2nc(N3CCOCC3)c3ccccc3n2)c1 | - | - | - | - | - | 0.89µM
CCOC(=O)C1CCN(C(=O)Nc2ccc3c(c2)nc(C)n3C)CC1 | - | - | -[0.074 µM] | - | ? | -
N#CCCCN1C(=O)C(O)(CC(=O)c2ccc3c(c2)OCCO3)c2ccccc21 (centres undefined) | - | - | -[10 µM] | - | - | -
N=C1/C(=C\c2ccc(SCc3ccco3)o2)C(=O)N=C2SC=NN12 | - | - | - | ? | 28µM | -
Cc1nc(SCc2cccc(Cl)c2)nc2c1CCCC2 | - | . | . | - | . | .
O=C(Nc1ccc2nc(-c3ccco3)c(-c3ccco3)nc2c1)N1CCCCCC1 | - | -37 | -[10 µM] | 22µM[quencher] | ? | ?
O=C1/C(=C/C=C/c2ccco2)SC(=S)N1NS(=O)(=O)c1ccccc1 | - | - | -[10 µM] | - | 15.8µM | -[9.22 µM]
CCOC(=O)Cc1csc(NC(=O)NC2(C(F)(F)F)Oc3ccccc3O2)n1 | - | - | - | - | ? | -[9.22 µM]
O=C(Nc1ccccc1)c1ccc(-c2ccc([N+](=O)[O-])cc2)o1 | . | - | . | . | . | .
Oc1c(C(c2ccccc2Cl)N2CCCC2)ccc2cccnc12 (centres undefined) | - | - | -[10 µM] | - | ? | ?
COc1ccc(C[C@H]2COC(=O)[C@@H]2Cc2ccc(OC3OC(CO)C(O)C(O)C3O)c(OC)c2)cc1OC (some centres undefined) | - | - | . | - | - | -
CCOc1ccccc1CNC(=O)c1ccc2nc(Cc3ccc(OC)cc3)oc2c1 | - | . | . | - | . | .
COc1cc([N+](=O)[O-])cc(/C=N/NC(=O)C(O)(c2ccccc2)c2ccccc2)c1O | . | - | . | . | . | .
Cc1cc(C)cc(NS(=O)(=O)c2ccc3c(c2)c(=O)n(C)c(=O)n3C)c1 | - | - | - | - | - | 8.9µM
COC(=O)c1cc(OC)c(OC)cc1NC(=O)C1CCC(=O)N1S(=O)(=O)c1ccc(C)cc1 (centres undefined) | - | - | - | - | ? | 3.2µM
CN(Cc1ccccc1)C(=C(Cl)Cl)/C(=C1/NCCN1C)[N+](=O)[O-] | - | - | - | - | - | -
CCOC(=O)c1cn(CC)c2ccc(S(=O)(=O)N3CC(C)CC(C)C3)cc2c1=O (centres undefined) | ? | - | - | 45µM[fluorescent] | - | -
Cc1cccc(CSCc2ccc(C(=O)NCCc3ccccc3)o2)c1 | - | . | . | - | . | .
C/C(CCc1ccco1)=N\NC(=O)CNc1cccc2ccccc12 | - | -54.9 | - | - | ? | -
Oc1cc(O)c2c(c1)O[C@H](c1ccc(O)c(O)c1)[C@H](O)C2 | - | - | ? | - | 11.2µM! | .
COC(=O)\C(C(C)=O)=C(/C=C/C=C/C=C/N(C)C)N(C)C | - | - | - | - | 22.4µM | -
Cc1c(Cl)c(C(=O)NNC(=S)Nc2ccc(F)cc2)nn1C | - | - | -[10 µM] | - | 20µM | -[9.22 µM]
O=C(CCC(=O)Nc1ccccc1Cl)N/N=C/c1ccccc1 | - | -47.0 | . | - | - | -
